This passage reports Potency and activity change, negative = inhibition results from PubChem BioAssay (Tox21).

Inconclusive results are not listed. Where a call stands in place of a potency, no number is given. Values without a mark were called inactive. Calls of active or inactive are those of the source. Calls follow the shape of the full dose curve.
Potency is read from the fitted curve at half-maximal effect.

The target in the experiment is Beta-2 adrenergic receptor (Homo sapiens) (UniProt P07550). The experiment is described as follows: Adrenergic beta2 receptor (ADRB2) small molecule antagonists, cell-based qHTS assay (AID 1963592). Also: nearly all actives have a fitted effect of over 50% in size. Particulars: CHO-ADRB2 cells, isoproterenol-stimulated cAMP HTRF ratio, 0.5 h; series mostly up to 92.4 µM. The text has this: U.S. Tox21 Program National Center for Advancing Translational Sciences [NCATS] Division of Preclinical Innovation [DPI] U.S. Environmental Protection Agency [EPA] National Institutes of Environmental Health Sciences [NIEHS] National Toxicology Program [NTP] U.S. Food and Drug Administration [FDA] Tox21 Assay Overview: Beta adrenergic receptors (Beta-ARs) belong to the G-protein coupled receptor (GPCR) superfamily, includes three subtypes - beta1, beta2, and beta3. Beta1-AR is the predominant receptor subtype expressed in the heart, and beta2-AR is expressed in the kidney, lung, blood vessel and in the heart, and beta3 is found in the adipocytes. Beta1 and 2 ARs couple to Gs protein and elevate cyclic adenosine mono phosphate (cAMP), which activates protein kinase A and leads to the downstream signaling responsible for the physiological actions. Beta-AR agonists or antagonists are the most prescribed therapeutic agents for heart failure and asthma, and these were one of the first target receptors for the rational drug design. Tox21 10K compound library was screened using the cAMP-Gs dynamic assay (Cisbio Bioassays, Shelton, CT) to identify agonists/antagonists of the Gs-coupled human adrenergic, beta2 receptor (ADRB2) in the CHO-ADRB2 cell line (Codex BioSolutions, Inc. Gaithersburg, MD), which stably over-expresses ADRB2. The principle of cAMP-Gs dynamic assay is based on HTRF technology, which facilitates the fluorescence resonance energy transfer (FRET) between donor Europium cryptate and acceptor d2-labeled cAMP. The cAMP generated within cells competes with the red acceptor, d2-labled cAMP, for binding to the monoclonal anti-cAMP-cryptate (Europium donor). An increase in intracellular cAMP leads to the disruption of FRET signal, and the signal is inversely proportional to the cAMP concentration. Propranolol HCl (Sigma-Aldrich, St. Louis, MO) was used as a positive control in the screening.
Beta-2 adrenergic receptor (Homo sapiens), sequence (P07550 whole entry, looked up): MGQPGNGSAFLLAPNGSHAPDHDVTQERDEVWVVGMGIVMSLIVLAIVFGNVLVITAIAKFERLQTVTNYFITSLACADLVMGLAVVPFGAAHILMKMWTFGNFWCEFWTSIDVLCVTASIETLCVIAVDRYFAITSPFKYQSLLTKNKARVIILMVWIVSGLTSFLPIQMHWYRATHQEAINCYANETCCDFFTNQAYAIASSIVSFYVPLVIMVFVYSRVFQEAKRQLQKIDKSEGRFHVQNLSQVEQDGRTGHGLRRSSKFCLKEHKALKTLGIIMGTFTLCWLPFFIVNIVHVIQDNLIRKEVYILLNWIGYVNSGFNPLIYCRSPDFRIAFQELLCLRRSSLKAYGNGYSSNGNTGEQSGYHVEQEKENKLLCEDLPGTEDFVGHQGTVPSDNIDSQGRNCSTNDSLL
Tox21 Assay Protocol Summary: CHO-ADRB2 cells were dispensed at 1,000/well in 4uL assay medium into white/solid 1536-well plates (Greiner Bio-One North America Inc., Monroe, NC) using a Multidrop Combi dispenser (ThermoFisher Scientific, Waltham, MA). The assay plates were incubated at 37C and 5% CO2 for an overnight (18-20hr). Then positive control and test compounds dissolved in DMSO were transferred to the assay plates at 23nL using a Pintool station (Wako, San Diego, CA). Following the compound and positive control transfer, 1uL agonist-stimulation mix containing 1nM Isoproterenol HCl, 100uM IBMX and 25uM Ro-20-1724 was added to each well of the assay plates using BioRAPTR Flying Reagent Dispenser (FRD, Beckman Coulter, Brea, CA). The assay plates were incubated at room temperature for 0.5hr. Then 2.5ul each d2-labled cAMP and anti-cAMP-cryptate solutions were added separately to each well of the assay plates using an FRD and the assay plates were incubated at room temperature for 1hr. The fluorescence signal was measured at two different wavelengths (665nm and 615nm) using an Envision plate reader (Perkin Elmer, Shelton, CT). Data were expressed as the ratio of 665 nm/615 nm.
Consider `C1CCOC1`, for which the Potency result was “inactive”. Same read-out and setting: in the case of `O=C(Cl)c1c(Cl)cccc1Cl` it was “inactive”; in that of `C=CCCCCCCCCOC(C)=O`, “inactive”; in that of `N/C(=N\N=C\c1ccc(Cl)cc1)N/N=C/c1ccc(Cl)cc1`, “inactive”. Turning to `OCCN1CCN(CC/C=C2/c3ccccc3Sc3ccc(C(F)(F)F)cc32)CC1`, the Potency result was “inactive”. Still for that read-out and setting: the same measure for `c1csc(SSc2cccs2)c1`: “inactive”. As for `O=C1CCCCCN1SSN1CCCCCC1=O`, the Potency result was “inactive”. Still for that read-out and setting: the same measure for `OC[C@H]1O[C@@H]2O[C@H]3[C@H](O)[C@@H](O)[C@@H](O[C@H]4[C@H](O)[C@@H](O)[C@@H](O[C@H]5[C@H](O)[C@@H](O)[C@@H](O[C@H]6[C@H](O)[C@@H](O)[C@@H](O[C@H]7[C@H](O)[C@@H](O)[C@@H](O[C@H]8[C@H](O)[C@@H](O)[C@@H](O[C@H]9[C@H](O)[C@@H](O)[C@@H](O[C@H]1[C@H](O)[C@H]2O)O[C@@H]9CO)O[C@@H]8CO)O[C@@H]7CO)O[C@@H]6CO)O[C@@H]5CO)O[C@@H]4CO)O[C@@H]3CO`: “inactive”. The same measure, in the same setting: in the case of `CC(=O)CC(=O)Nc1ccc(S(=O)(=O)O)cc1` it was “inactive”; in that of `CC(=O)N(CC(O)CO)c1c(I)c(C(=O)NCCO)c(I)c(C(=O)NCC(O)CO)c1I` (stereo not given), “inactive”. Still for that read-out and setting: in the case of `Sc1nc2ccccc2s1` it was “inactive”. `N#CCCOCCOCCC#N`: the Potency result is “inactive”. Still for that read-out and setting: in the case of `Cc1cccc(C)c1NC(=O)C(C)N` (stereo not given) it was “inactive”; in that of `O=C(NCC(O)CO)c1c(I)c(C(=O)NCC(O)CO)c(I)c(N(CCO)C(=O)CO)c1I` (stereo not given), “inactive”. With `COc1ccc2cc1Oc1ccc(cc1)C[C@H]1c3c(cc4c(c3Oc3cc5c(cc3OC)CCN(C)[C@@H]5C2)OCO4)CCN1C`, the Potency result was “inactive”.

For `C[C@@H]1C[C@H]2[C@@H]3CCC4=CC(=O)C=C[C@]4(C)[C@@]3(Cl)[C@@H](O)C[C@]2(C)[C@@]1(OC(=O)c1ccco1)C(=O)CCl`, the Potency result was “inactive”. For the compound `C#C[C@]1(O)CC[C@H]2[C@@H]3CCc4cc(OC5CCCC5)ccc4[C@H]3CC[C@@]21C`, the Potency entry is “inactive”. Turning to `Cc1c2ccccc2c(C)c2c1ccc1ccccc12`, the Potency entry was “inactive”.

In the case of `CNC(C)=O`, the Potency entry is “inactive”. Consider `CCCNC(C)(C)COC(=O)c1ccccc1`, for which the Potency entry was “inactive”. On to `COc1ccc(-c2nc3ccc(C4=NNC(=O)CC4C)cc3[nH]2)cc1` (stereo not given), for which the Potency entry is “inactive”. Same read-out and setting: the same measure for `COc1ccc(NC(=O)CC(C)=O)cc1`: “inactive”. On to `CC(C)(N)C#N`, for which the Potency result was “inactive”.

As to `CC(=O)CCc1ccc(OC(C)=O)cc1`, the Potency entry is “inactive”. On the same count and under the same terms, in the case of `c1ccc(B(c2ccccc2)c2ccccc2)cc1` it was “inactive”. The same measure, in the same setting: in the case of `CS(=O)(=O)c1ccc([C@@H](O)[C@@H](CF)NC(=O)C(Cl)Cl)cc1` it was “inactive”. The same measure, in the same setting: the same measure for `Cc1ccc(C(N)=O)cc1N`: “inactive”; for `COC(=O)C(C)=O`: “inactive”; for `O=C1CCCCCO1`: “inactive”. On to `NCCCOCCOCCOCCCN`, for which the Potency result is “inactive”. In the case of `O=C(Oc1ccccc1)c1ccc2ccccc2c1O`, the Potency entry is “inactive”.

As for `CCCCN(CCCC)c1ccc(C(=O)c2ccccc2C(=O)O)c(O)c1`, the Potency result was “inactive”. On the same count and under the same terms, the same measure for `C/C(=C(/OCCOc1ccc(Cl)cc1)c1ccc(Cl)cc1Cl)n1ccnc1`: “inactive”.

For the compound `CN[C@H]1CC[C@@H](c2ccc(Cl)c(Cl)c2)c2ccc(S(N)(=O)=O)cc21`, the Potency is 48.6 µM (active). As for `CCC(C)(C)c1ccc(CC(C)CN2C[C@@H](C)O[C@@H](C)C2)cc1` (stereo not given in full), the Potency result was “inactive”. Same read-out and setting: the same measure for `CCN1CCN(C(=O)N[C@@H](C(=O)N[C@@H]2C(=O)N3[C@@H]2SC(C)(C)[C@H]3C(=O)O)c2ccccc2)C(=O)C1=O`: “inactive”. On the same count and under the same terms, the same measure for `Cc1onc(-c2c(Cl)cccc2Cl)c1C(=O)N[C@@H]1C(=O)N2[C@@H]1SC(C)(C)[C@@H]2C(=O)O`: “inactive”.

`N[C@@H](CCC(=O)N[C@@H](CS)C(=O)NCC(=O)O)C(=O)O`: the activity change, negative = inhibition is -5.33% [at 19 µM]. Regarding `CC(C)C(C)C`, the Potency result was “inactive”.

As to `CCCOc1ccc2nc(NC(=O)OC)[nH]c2c1`, the Potency entry is “inactive”.
